Results reported in PubChem BioAssay (NCI).
Values joined by “and” are separate entries in the source; they are usually repeats but may differ in a detail not shown here. Equal values may be shown once. Compounds without any hit were thinned out: in the full panel of roughly 83,000, 20% have a hit.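 The test compound was applied at a single concentration to cells in 96-well plates for 48 hours, and percent growth was recorded.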 Active and inactive are the calls of the source. Rule for the calls: active = growth percent below 10; inactive = the rest.

Experiments:
Experiment in all cases: NCI-60 one-dose screen, 48 h (100 = growth as untreated, 0 = no growth, -100 = all killed)
Details in all cases: 10 µM unless noted
T-47D breast = tested on: T-47D breast
BT-549 breast = tested on: BT-549 breast
MDA-MB-435 melanoma = tested on: MDA-MB-435 melanoma
MCF7 breast = tested on: MCF7 breast
HCT-116 colon = tested on: HCT-116 colon
HCC-2998 colon = tested on: HCC-2998 colon
KM12 colon = tested on: KM12 colon
SW-620 colon = tested on: SW-620 colon

Row | Structure (SMILES) | growth (T-47D breast) | growth (BT-549 breast) | growth (MDA-MB-435 melanoma) | growth (MCF7 breast) | growth (HCT-116 colon) | growth (HCC-2998 colon) | growth (KM12 colon) | growth (SW-620 colon)
1 | NC(=S)NN=C1CCC(C2CCCCC2)CC1 (stereo not given) | 44.1% (inactive) and 40% (inactive) | 102% (inactive) and 92.5% (inactive) | 79.1% (inactive) and 77.2% (inactive) | 83% (inactive) and 95.1% (inactive) | 73.9% (inactive) and 78.6% (inactive) | 92.9% (inactive) and 94.7% (inactive) | 94.5% (inactive) and 93.9% (inactive) | 
2 | COc1ccccc1/C=N\N=C(N/N=C/c1ccccc1OC)N/N=C/c1ccccc1OC | 61.9% (inactive) and 27% (inactive) | 80.8% (inactive) and 39.1% (inactive) | 61.9% (inactive) and 30.2% (inactive) | 23.8% (inactive) and 6.76% (active) | 39.5% (inactive) and 14% (inactive) | 33.7% (inactive) and 26.8% (inactive) | 43.1% (inactive) and 15.6% (inactive) | 
3 | CCNC(=O)Nc1ccc(-c2nc3c(c(N4CCOC[C@@H]4C)n2)CCN(C2COC2)C3)cc1 | -12.4% (active) and -25.3% (active) | 28.9% (inactive) and -1.93% (active) | 32.9% (inactive) and 0.798% (active) | 15.6% (inactive) and 11.8% (inactive) | 58.9% (inactive) and 28.5% (inactive) | 50% (inactive) | 47.5% (inactive) and 17.1% (inactive) | 62.2% (inactive) and 14% (inactive)
4 | NS(=O)(=O)c1cc2c(cc1Cl)NC(C(Cl)Cl)NS2(=O)=O (stereo not given) | 104% (inactive) | 70.5% (inactive) and 102% (inactive) | 101% (inactive) and 104% (inactive) | 93.1% (inactive) and 110% (inactive) | 101% (inactive) and 100% (inactive) | 111% (inactive) | 111% (inactive) | 110% (inactive)
5 | O=C(Oc1cccc(OC(=O)c2ccccc2)c1)c1ccccc1 | 102% (inactive) | 112% (inactive) and 90.8% (inactive) | 113% (inactive) and 99.8% (inactive) | 78.7% (inactive) and 107% (inactive) | 89.2% (inactive) and 93.9% (inactive) | 96.3% (inactive) and 102% (inactive) | 87.9% (inactive) | 85.8% (inactive) and 103% (inactive)
6 | O=C(Nc1ccc(Cl)cc1)c1cc2ccccc2cc1O | 15.9% (inactive) and 15.4% (inactive) | 23.3% (inactive) | 39.2% (inactive) and 25.9% (inactive) | 12% (inactive) and -0.605% (active) | 18.9% (inactive) and -44.3% (active) |  | 8.59% (active) and 2.94% (active) | 13.3% (inactive) and 5.94% (active)
7 | Cn1c(=O)c2[nH]c(CCCCCCCCc3nc4ccccc4[nH]3)nc2n(C)c1=O | 46.6% (inactive) and 44% (inactive) | 46.1% (inactive) and 54.1% (inactive) | 37% (inactive) and 52.2% (inactive) | 45.2% (inactive) and 50.7% (inactive) | 40.9% (inactive) and 56% (inactive) | 59.2% (inactive) and 86.5% (inactive) | 83.6% (inactive) and 91.1% (inactive) | 91.7% (inactive) and 91.2% (inactive)
8 | Cc1c(Cl)cccc1NCN1C(=O)c2ccccc2C1=O | 94.4% (inactive) | 106% (inactive) | 104% (inactive) | 97.6% (inactive) | 116% (inactive) | 111% (inactive) | 103% (inactive) | 
9 | Nc1ccc2ccc(N)cc2c1 | 87.7% (inactive) | 87.7% (inactive) | -33.6% (active) | 63.5% (inactive) | 82.6% (inactive) | 100% (inactive) | 67.1% (inactive) | 87.5% (inactive)
10 | COc1ccc2cc3[n+](cc2c1OC)CCc1cc2c(cc1-3)OCO2 | 38.2% (inactive) and 47.4% (inactive) | 28.8% (inactive) and 32.3% (inactive) | 59% (inactive) and 66.2% (inactive) | 61.9% (inactive) and 76.9% (inactive) | 68.5% (inactive) and 89.6% (inactive) | 56% (inactive) and 96.8% (inactive) | 40.7% (inactive) and 30.1% (inactive) | 79.3% (inactive) and 92.3% (inactive)
11 | CCOC(=O)C(CNc1ccccc1)C(=O)OCC | 105% (inactive) | 104% (inactive) | 108% (inactive) | 99.5% (inactive) | 104% (inactive) | 102% (inactive) | 106% (inactive) | 
12 | CN(C)CCCNC1=C(Cl)C(=O)c2ccccc2C1=O | 65.3% (inactive) and 32% (inactive) | 96.8% (inactive) and 93% (inactive) | -88.6% (active) and -88.2% (active) | 45.4% (inactive) and 5.05% (active) | 47.2% (inactive) and 4.88% (active) | -0.125% (active) and -63.6% (active) | 83.3% (inactive) and 40.7% (inactive) | -63% (active) and -57.8% (active)
13 | OC(CSc1ccccc1)CN1CCN(c2cccc(Cl)c2)CC1 (stereo not given) | 90.3% (inactive) and 102% (inactive) | 97.7% (inactive) | 114% (inactive) and 93.6% (inactive) | 102% (inactive) and 94% (inactive) | 93.3% (inactive) and 97.5% (inactive) | 106% (inactive) and 95% (inactive) | 109% (inactive) and 101% (inactive) | 105% (inactive)
14 | CCN(CC)CCC(CNc1c2ccc([N+](=O)[O-])cc2nc2cc(OC)c(OC)cc12)c1ccccc1 (stereo not given) | -11.2% (active) and -82% (active) | -33.9% (active) and -92.7% (active) | -92.2% (active) and -97.3% (active) | -50.2% (active) and -97.5% (active) | -69% (active) and -89.1% (active) | -98.9% (active) | -63.5% (active) and -100% (active) | 
15 | Cc1cc(=O)[nH]c(O)c1C#N | 97.2% (inactive) and 91% (inactive) | 100% (inactive) and 103% (inactive) | 101% (inactive) and 103% (inactive) | 97.3% (inactive) and 103% (inactive) | 100% (inactive) and 96.2% (inactive) | 101% (inactive) and 100% (inactive) | 108% (inactive) and 116% (inactive) | 
16 | C=C1C(=O)O[C@H]2[C@H]1CC/C(COC(=O)NC1CCC(O)CC1)=C\CC[C@@]1(C)O[C@@H]21 (stereo not given in full) | 59.6% (inactive) and 47.6% (inactive) | 83.3% (inactive) and 79.1% (inactive) | 58.4% (inactive) and 54.8% (inactive) | 75.2% (inactive) and 66.7% (inactive) | 41.5% (inactive) and 33% (inactive) |  | 96.8% (inactive) and 97.9% (inactive) | 27.4% (inactive) and 30.1% (inactive)
17 | CCN(CC)C(=O)c1cccnc1 | 114% (inactive) | 98.5% (inactive) | 97.9% (inactive) | 108% (inactive) | 105% (inactive) | 109% (inactive) | 104% (inactive) | 106% (inactive)
18 | NC(=S)NS(=O)(=O)c1ccc(N)cc1 | 108% (inactive) | 128% (inactive) | 104% (inactive) | 101% (inactive) | 101% (inactive) | 106% (inactive) | 110% (inactive) | 
19 | CCOC(=O)C(C(=O)OCC)C(c1ccccc1)N1CCN(c2ccccc2)CC1 (stereo not given) | 108% (inactive) and 98.7% (inactive) | 103% (inactive) and 104% (inactive) | 102% (inactive) and 100% (inactive) | 97.8% (inactive) and 97.5% (inactive) | 98.3% (inactive) and 99.3% (inactive) | 114% (inactive) and 111% (inactive) | 111% (inactive) and 98.6% (inactive) | 113% (inactive) and 111% (inactive)
20 | Cc1ccc2nc3c(nc2c1)-c1cccc2cccc-3c12 | 87.6% (inactive) | 111% (inactive) | 103% (inactive) | 38.3% (inactive) | 89.4% (inactive) | 103% (inactive) | 75.4% (inactive) | 
